# “And” between values parts separate entries of the source, which are not always exact repeats. Identical values can stand only once. The panel holds about 83,000 compounds, 20% with a hit somewhere; the sample as a whole holds those more often.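 Testing used 96-well plates and a 48-hour single-concentration exposure. Example: -40 means 40% of the starting cells died.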 A number with no mark means an inactive call. The source made the active and inactive calls. Rule for the calls: active = growth percent below 10; inactive = the rest.
# Tested on: NCI/ADR-RES ovarian
# Assay: NCI-60 one-dose screen, 48 h (100 = growth as untreated, 0 = no growth, -100 = all killed)
# Settings: 10 µM unless noted
row,Compound,growth
1,CN1CCN(CCCN2c3ccccc3Sc3ccc(Cl)cc32)CC1,69% and 83.2%
2,O=C(c1cccc(Br)c1)N1CCN(c2ccnc3cc(Cl)ccc23)CC1,88.1%
3,N#CSc1c[nH]c2ccc(/C=C/C(=O)/C=C(/C=C/c3ccc4[nH]cc(SC#N)c4c3)OB(F)F)cc12,10.9%
4,COc1cc(Nc2nc3ccccc3cc2C(=O)Nc2ccc(F)c(F)c2)cc(OC)c1OC,6.91% (active)
5,CCOC(=O)CC1CSC(c2cccc(Cl)c2)=N1 (centres undefined),96.4%
6,CC/C=C\C/C=C\C[C@H](O)C/C=C1/C(=O)C=C[C@@H]1C/C=C\CCCC(=O)OC,12.1%
7,CCCCCCNC(=O)Oc1ccc(/C(=C(/CC)Cc2ccccc2)c2ccc(OCCCN(C)C)cc2)cc1,72.2%
8,NC(N)=NC(N)=NCCCc1ccco1,103%
9,O=C(N=Nc1c(O)[nH]c2ccccc12)Nc1ccccc1Cl,93%
10,O=C(N/N=C/c1ccc(O)cc1O)c1cccc(Nc2ccnc(C(F)(F)F)c2)c1,49.6%
11,O=C(Nc1ccc2ccccc2c1)c1cc2ccccc2cc1O,87.6%
12,Cc1ccc(-c2nc3nc(-c4ccccc4)nc(N4CCN(S(=O)(=O)c5ccccc5)CC4)c3o2)cc1,85.7%
13,Cn1cc(C2=C(c3cccc4ccccc34)C(=O)NC2=O)c2cc(Br)ccc21,92.2%
14,CC[C@@H]1NC(=O)[C@H]([C@H](O)[C@H](C)C/C=C/c2ccc(CN3C(=O)C(C)=C(C)C3=O)cc2)N(C)C(=O)[C@H](C(C)C)N(C)C(=O)[C@H](CC(C)C)N(C)C(=O)[C@H](CC(C)C)N(C)C(=O)[C@@H](C)NC(=O)[C@H](C)NC(=O)[C@H](CC(C)C)N(C)C(=O)[C@H](C(C)C)NC(=O)[C@H](CC(C)C)N(C)C(=O)CN(C)C1=O,76.5%
15,O=C1/C(=C/c2ccc(F)c(F)c2)CN(C(=O)C(Cl)Cl)C/C1=C\c1ccc(F)c(F)c1,-18% (active)
16,O=C1C(c2c[nH]c3ccccc23)=C(c2coc3cc(Br)ccc23)C(=O)N1O,105%
17,CC1=CC(C)(C)NC(=S)N1c1ccc(Cl)cc1,103% and 112%

row,Compound,growth
1,O=C1/C(=C/c2ccccc2)CN(C(=O)C(Cl)Cl)C/C1=C\c1ccccc1,13.5%
2,CC(=O)N1N=C(c2ccc(Nc3nc(Nc4ccc(F)cc4)nc(Nc4ccc(Cl)cc4)n3)cc2)CC1c1ccc(N(C)C)cc1 (centres undefined),48.3%
3,CCCN1C(=O)/C(=c2\sc3n(c2=O)NC2C(N=3)N(CC)C(=O)N2CC)c2ccccc21 (centres undefined),8.06% (active)
4,CONC1=Nc2cc(NC(N)=NCc3ccccc3)c(N(C)C3CCCCC3)cc2OC1,99.8%
5,Cc1c(CC(=O)OCCO)cc(-c2ccc(Cl)cc2)n1-c1ccccc1,99.5%
6,COc1cc(/C=C2\CCC/C(=C\c3cc(CN4CCCC4)c(O)c(OC)c3)C2=O)cc(CN2CCCC2)c1O,59.8%
7,Fc1ccccc1-c1cnn2cc(-c3ccccc3)cnc12,95%
8,CC(C)(C)c1cc(NC(=O)Nc2ccc(-c3cn4c(n3)sc3cc(OCCN5CCOCC5)ccc34)cc2)no1,51.5% and 23.2%
9,COc1ccc(/C=N/NC(=O)CN2CCN(c3cc4c(cc3F)c(=O)c(C(=O)O)cn4C3CC3)CC2)cc1O,106%
10,NNCCc1ccccc1,104% and 91.4%
11,CNC(=O)c1cc(Oc2ccc3nc(NC(=O)Nc4ccc(C(F)(F)F)cc4)sc3c2)ccn1,58.4%
12,CC1=C2[C@@H](CC1)[C@]1(C)O[C@@](C3CC3)(C[C@H]1OC(=O)CO)[C@H]2OC(=O)/C=C/c1ccccc1,2.55% (active)
13,O=C(c1ccc(Nc2nccc(NCCCNc3ccnc4cc(Cl)ccc34)n2)cc1)N1CCCCC1,92.6%
14,CCN(CC)CC#CCOC(=O)[C@]1(C)CCC[C@]2(C)c3ccc(C(C)C)cc3CC[C@@H]12,84.5%
15,Nc1nc2ccccc2c2c(=O)c3ccc(Cl)cc3sc12,110%
16,Nc1nc2c(s1)CCc1cn(S(=O)(=O)c3ccccc3)cc1-2,91.9% and 103%
17,COc1cccc(NC(=O)c2sc3nc(C)c(C(O)c4ccccc4)cc3c2N)c1 (centres undefined),7.31% (active)

# From PubChem BioAssay (NCI)
